According to the supplement of paper PMC13380429:

System: Vero E6 infected with SARS-CoV-2
Assay: inhibition of SARS-CoV-2 cytopathic effect; higher = more antiviral protection, active = above 15
Settings: 48 h

Measured: inhibition of SARS-CoV-2 cytopathic effect

O=c1cccc2n1C[C@@H]1CNC[C@H]2C1 [cytisine]
inactive: 1 nM 1.86% | 8.33 nM 0.43% | 100 nM -2.65% | 833.33 nM -1.32% | 10000 nM -2.16%

N#C[C@H](O[C@@H]1O[C@H](CO[C@@H]2O[C@H](CO)[C@@H](O)[C@H](O)[C@H]2O)[C@@H](O)[C@H](O)[C@H]1O)c1ccccc1 [amygdalin]
inactive: 1 nM 0.51% | 8.33 nM -1.9% | 100 nM 0.79% | 833.33 nM -1.12% | 10000 nM 0.27%

CC1(C)CCC(C)(C)c2c1cc(C(=O)Nc1cc(F)c(C(=O)O)c(F)c1)c(O)c2Cl
inactive: 1 nM -1.01% | 8.33 nM -0.71% | 100 nM 0.11% | 833.33 nM 2.72% | 10000 nM 3.26%
